An excerpt weighted towards active compounds, which were near 3% of everything screened.
PPC-1+TRAIL kill = compounds killing PPC-1 cancer cells with TRAIL present (potentiator screen, no TRAIL-free arm) | PPC-1 cells + TRAIL, ATPLite viability luminescence | cell killing (% activity), % at 4 µM or 5 µM | 0.41% of 220,000 active | AID 1443;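 active means cell killing above 50% in the first pass at 4 µM, then a duplicate retest at 5 µM averaging 50% or more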;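 further: plate controls were cells with TRAIL plus DMSO for no effect and medium-only wells lacking cells for full effect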
SENP8 block-1 = inhibitors of human SENP8 protease; recombinant SENP8, Nedd8 substrate fluorescence; 0.64% of 360,000 active; AID 602440; Q96LD8; inhibition, % at 20 µM; in the data active means inhibition mostly above about 40%, no sharp cut-off; inactive means mostly below about 27%
SENP8 block-2 = inhibitors of human SENP8 protease. Q96LD8. purified SENP8, Z-RLRGG-aminoluciferin cleavage, luminescence. inhibition, % at 10 µM. 1.2% of 330,000 active. AID 2540; in the data active means inhibition above about 50%
TRAIL sens C8 = caspase-8 TRAIL sensitization | 1% of 360,000 active | inhibition (viability loss, TRAIL sensitization), % at 10 µM | NB7+C8 cells + TRAIL, ATPlite viability luminescence;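 active means compounds causing at least 50% loss of cell viability in the single-dose screen, relative to plate controls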
SENP6 inh = blocks the human protease SENP6. inhibition, % at 10 µM. Q9GZR1. Recombinant SENP6 catalytic domain, aminoluciferin luminescence. 1.8% of 330,000 active;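 active means inhibition above about 50% at the single tested dose, limit read from the data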;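 further: plate controls were DMSO wells with enzyme for no effect and DMSO wells lacking enzyme for full effect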
Target sequence (Q9GZR1 628-1112 limits assumed): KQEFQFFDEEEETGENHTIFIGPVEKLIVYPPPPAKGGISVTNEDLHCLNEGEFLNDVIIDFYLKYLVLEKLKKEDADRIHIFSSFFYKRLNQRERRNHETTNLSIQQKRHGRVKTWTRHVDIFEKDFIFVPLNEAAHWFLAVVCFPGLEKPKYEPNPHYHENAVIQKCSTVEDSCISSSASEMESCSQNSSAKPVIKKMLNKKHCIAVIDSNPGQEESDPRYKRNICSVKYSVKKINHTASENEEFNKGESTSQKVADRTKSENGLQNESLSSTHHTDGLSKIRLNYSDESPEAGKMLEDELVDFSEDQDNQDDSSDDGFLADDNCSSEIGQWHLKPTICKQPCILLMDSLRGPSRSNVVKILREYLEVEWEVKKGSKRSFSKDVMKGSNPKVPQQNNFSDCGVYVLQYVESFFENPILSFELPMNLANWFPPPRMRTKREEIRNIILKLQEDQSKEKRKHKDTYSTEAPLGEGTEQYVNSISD
SENP7 block = inhibitors of human SENP7 protease; Q9BQF6; recombinant SENP7, Z-RLRGG-aminoluciferin luminescence, 40 min; AID 434973; 1.5% of 330,000 active; inhibition, % at 5 µM;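 active means inhibition above about 50% at the single test dose, limit read from the data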;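 further: plate controls were DMSO with enzyme for no effect and no enzyme buffer wells for full effect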
The depositor's hits bear a star; i = inactive; / = no result shown.

SMILES	PPC-1+TRAIL kill	SENP8 block-1	SENP8 block-2	TRAIL sens C8	SENP6 inh	SENP7 block
N#C/C(=C\c1cc(Cl)cc(Cl)c1O)C(=O)NC1CCCCC1	10	-86	-16	54*	4	7
CCOC(=O)c1nnn(-c2ccc(OC)cc2)c1N	15	25	3	13	-7	7
O=C(Nc1ccccc1)c1cc(C2CCCN(C(=O)C3CC3)C2)on1 (centres undefined)	/	-8	/	51*	/	/
COC(=O)c1sccc1NC(=O)Nc1ccccc1C	/	0	2	-25	10	-1
CCCC[n+]1ccn(C2=C([O-])c3ccccc3C(=O)/C2=N\S(=O)(=O)c2ccccc2)c1	0	78*	29	51*	39	28
CN1CCN(c2oc(-c3ccccc3)nc2S(=O)(=O)c2ccc(Br)cc2)CC1	/	-4	-9	20	-13	3
CCOC(=O)c1c(S(=O)(=O)NCC(=O)Nc2cccc(C)c2)c(C)n(C)c1C	/	9	-6	0	1	3
COc1ccc(NS(=O)(=O)c2ccc(N3CCOCC3)c(N)c2)cc1	/	-6	10	18	0	2
O=C(Nc1ccc2c(c1)OCO2)C1Cc2c(-c3ccccc3Oc3ccccc3)ccnc2O1 (centres undefined)	/	21	/	6	/	/
CSc1cccc(NC(=O)C(=O)NCc2ccccc2)c1	6	21	-3	6	-14	-2
O=C(Sc1cccc2cccnc12)c1ccccc1Br	/	-8	-11	-4	-12	-9
O=[N+]([O-])c1ccccc1N=Nc1ccc(O)cc1O	/	65*	/	0	/	/
COC(=O)C1CCN(C2=C(NS(=O)(=O)c3ccc(Cl)cc3)C(=O)c3ccccc3C2=O)CC1	-5	40*	6	7	-8	20
C#CCOCCOCCOCCNc1nc(N2CCN(C(=O)CCCCCCCCCCNC(=O)[C@H](CCCCN)n3cc(C[C@@H](C)CC)nn3)CC2)nc(N2CCN(C(=O)CCCCCCCCCCNC(=O)[C@H](CCCN=C(N)N)n3cc(C[C@@H](C)CC)nn3)CC2)n1	/	10	-40	94*	-124	-4
COc1cc(/C=C(\C#N)c2nc(-c3cc4ccccc4oc3=O)cs2)ccc1O	11	-88	1	28	-4	3
CCC(=O)Nc1ccc(S(=O)(=O)NC[C@H]2O[C@@H](n3cnc4c(=O)[nH]c(N)nc43)[C@H](O)[C@@H]2O)cc1	/	18	/	14	/	/
CCS(=O)(=O)c1ncc(Cl)c(C(=O)Nc2ccc(S(=O)(=O)N3CCC(C)CC3)cc2)n1	/	6	5	94*	11	0
COc1ccc(C(=O)Nc2ccc3[nH]ncc3c2)cc1	/	12	7	75*	10	3
COC(=O)c1ccc(NC(=O)Nc2ccc(OC)cc2)cc1	9	7	-16	0	-21	-11
O=C(COC(=O)c1ccccc1NCCO)Nc1cccc(S(=O)(=O)NC2=NCCCCC2)c1	/	i	0	4	-21	-7
COC(=O)C1=C(C)N(Cc2ccccc2)C(=NCc2cccc(C(F)(F)F)c2)N[C@H]1c1cccc(C(F)(F)F)c1	/	7	-23	94*	-16	-3
Cc1ccc(C(C#N)=Cc2ccc3c(c2)OCO3)cc1	/	-84	/	56*	/	/
O=C(Nc1ccc2nc(-c3ccco3)[nH]c2c1)c1cccs1	26	-147	-1	55*	-3	0
Cc1onc(C(=O)N2CCN(C(c3ccccc3)c3ccccc3)CC2)c1[N+](=O)[O-]	13	18	4	91*	4	9
Cc1ccc(/C=C2\SC(=S)N(CCC(=O)NNC(=O)c3ccccc3O)C2=O)cc1	/	26	4	0	-12	-1
SMILES	PPC-1+TRAIL kill	SENP8 block-1	SENP8 block-2	TRAIL sens C8	SENP6 inh	SENP7 block
CC1=CC(=O)C(C(C)C)=C/C1=N/OS(=O)(=O)c1ccccc1	-1	29	-11	69*	-24	6
Cc1ccc(C2CC(=O)N3CN(Cc4ccco4)CSC3=C2C#N)cc1 (centres undefined)	7	0	-2	-11	12	6
Cc1nn(-c2cccc(C(F)(F)F)c2)c(=O)c2noc(C)c12	-1	3	-4	9	-16	-8
CCCc1cc(C(=O)N/N=C/c2ccc(CC)s2)c2ccccc2n1	12	10	-3	51*	2	5
CC1(Br)C(Sc2ccccc2[N+](=O)[O-])=Nc2ccccc21 (centres undefined)	/	19	/	10	/	/
CCOC(=O)C1(C)CCN1C(=O)c1ccc(Cl)nc1 (centres undefined)	/	19	/	-5	/	/
O=C(Nc1ccc(N2CCN(C(=O)c3ccccc3)CC2)cc1)c1cc2ccccc2o1	-2	10	-18	52*	-26	11
COC(=O)c1c(NC(=O)c2nc3ccccc3s2)sc2c1CC(C)(C)NC2(C)C	19	-75	-11	86*	-24	8
C(=Cc1c[nH]c2ccccc12)c1nccc2ccccc12	/	-451	/	73*	/	/
COc1ccc(-c2cc(-c3nc4ccccn4c3NCc3ccccc3)ccc2OC)cc1	/	i	-6	78*	-7	5
Cc1cc2c(=Cc3ccc(N(C)C)cc3)c3ccccc3n2[n+]1C	/	43*	/	31	/	/
Cc1cc(C(=O)Nc2c(F)c(F)c(F)c(F)c2F)n(-c2ccccc2)n1	-11	9	8	-7	2	-1
CCOC(=O)/C(C)=N/NC(=O)c1ccc([N+](=O)[O-])cc1	0	23	-13	-3	-7	-3
COc1ccc(Br)c(Cn2c(C)c(C(=O)NCc3cccc([N+](=O)[O-])c3)sc2=O)c1	/	6	/	-10	/	/
CCSc1nnc(NC(=O)c2ccco2)s1	17	-19	-7	14	-8	0
Cc1noc(/C=C/Nc2ccc(F)cc2F)c1[N+](=O)[O-]	3	7	84*	3	87*	97*
Cc1cc(Cl)ccc1OCC(=O)OCC(=O)Nc1ccc(Cl)cn1	/	16	/	-9	/	/

Assay outcomes: PubChem, Sanford-Burnham Center for Chemical Genomics
